Only some compounds are listed: those with a hit (about 2.2% of all), similar ones and a draw of the others.
KLF5 inhibitor – KLF5 expression inhibitors, primary screen, DLD-1 cells, luminescence; hit rate 0.23% among 290,000; DLD-1 KLF5 promoter-luciferase reporter; inhibition, % at 5 µM;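 active means inhibition above a per-plate limit of that plate's mean compound inhibition plus 3 SD, cut at about 60% in these data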;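 further: 0% = DMSO wells and 100% = LY294002 at 200 µM; higher means less KLF5 promoter-driven luciferase light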
BaF3 parental – parental Ba/F3 cell viability inhibition, counter-screen for JAK2V617F inhibitor project, murine pro-B, CellTiter-Glo luminescence | CellTiter-Glo ATP luminescence | inhibition, % at 5.6 µM | hit rate 1.1% among 220,000 | AID 1486, 2009;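 active means inhibition above a per-campaign cutoff, the mean inhibition of all tested compounds plus 3 SD, cut at about 27% in these data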;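 further: 0% = DMSO wells and 100% = JAK Inhibitor I control wells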
Ba/F3 V617F tox – reduced viability of JAK2V617F-dependent Ba/F3 cells, primary screen, JAK2V617F inhibitor project, cell-based, Ba/F3 EpoR-JAK2V617F, luminescence; AID 1446, 2008; hit rate 1.1% among 220,000; ATP luminescence; inhibition, % at 5.6 µM;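 active means inhibition above the campaign mean plus 3 SD over all tested compounds, cut at about 24% in these data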;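 further: cytokine-independent growth of Ba/F3 cells driven by EpoR plus mutant JAK2; 0% = DMSO-treated cells and 100% = JAK inhibitor I control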
APP transl inh – inhibitors of APP translation via 5'UTR reporter, primary screen, APP 5'UTR luciferase, SH-SY5Y cells. SH-SY5Y APP 5'UTR-luciferase reporter, luminescence. inhibition, % at 2 µM. hit rate 0.82% among 190,000. AID 1285, 2008;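 active means inhibition above a set limit, derived from the sample mean plus 3 SD, cut at about 45% in these data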
aSyn UTR inh – MLPCN primary screen, SNCA 5' untranslated region | inhibition, % (tested at 7.5 µM) | alpha-synuclein 5'UTR reporter, inhibitor activity | hit rate 0.82% among 300,000; in the data active means inhibition above about 60%;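 further: H4 neuroglioblastoma cells stably carrying SNCA 5'UTR luciferase fusion; 0% = DMSO wells and 100% = positive control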
IEC-6 cytotox – cytotoxicity in IEC-6 intestinal epithelial cells, primary screen, cytotoxicity control for KLF5 inhibitor project, cell-based, luminescence; IEC-6 cytotoxicity, luminescence viability; inhibition, % at 5 µM; hit rate 0.78% among 290,000;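 further: 0% = plate median of test compound wells and 100% = cytotoxic reference compound wells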
IEC-6 tox confirm – cytotoxic compounds in IEC-6 epithelial cells, confirmation, cytotoxicity control, cell-based, luminescence. shares compounds with IEC-6 cytotox. IEC-6 rat intestinal epithelial viability. inhibition, % at 5 µM. hit rate 63% among 1,900. AID 1907, 2009;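 further: 0% = vehicle and 100% = reference cytotoxic drug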
* marks the source's active call; other numbers are inactive results. Unless noted, no stated cut-off is given here; in the data, active means inhibition above about 22%; inactive means the rest.

CCOc1cc(C(=O)NN=C2CCCC2)cc(OCC)c1OCC was read as KLF5 inhibitor 17, aSyn UTR inh -20, IEC-6 cytotox 80* and IEC-6 tox confirm -1.
Cn1c(=O)c2c(nc(SCC(=O)N3CCc4ccccc43)n2Cc2ccc(F)cc2)n(C)c1=O was read as KLF5 inhibitor -20, BaF3 parental -1, Ba/F3 V617F tox -6, APP transl inh 7 and IEC-6 cytotox -1.
For Oc1ccc(Br)cc1/C=N/Nc1nc(N2CCCCC2)nc(N2CCOCC2)n1 the results were KLF5 inhibitor 10, BaF3 parental -5, Ba/F3 V617F tox -2, APP transl inh 3, aSyn UTR inh -25 and IEC-6 cytotox -1.
Screening CN(c1ccccc1)S(=O)(=O)c1ccc(NC(=O)c2ccccc2)cc1 returned KLF5 inhibitor 8, BaF3 parental 1, Ba/F3 V617F tox -5, APP transl inh -10, aSyn UTR inh -32 and IEC-6 cytotox 2.
`CC(C)(C)S(=O)(=O)c1ccc(S(=O)(=O)C(C)(C)C)s1` gave KLF5 inhibitor -23, BaF3 parental 2, Ba/F3 V617F tox -4, APP transl inh 2, aSyn UTR inh 9 and IEC-6 cytotox 5.
For COc1ccc(C(=O)NNC(=O)CSc2nnc(-c3cccnc3)o2)cc1 the results were KLF5 inhibitor -10, BaF3 parental 0, Ba/F3 V617F tox 0, APP transl inh 6, aSyn UTR inh 5 and IEC-6 cytotox -3.
Screening COc1cccc(C(C)NC(=O)C2CCCC2)c1 (stereo not given) returned KLF5 inhibitor -59, aSyn UTR inh 9 and IEC-6 cytotox -2.
For COc1ccc(NC(=O)Nc2cc(C(C)(C)C)on2)cc1OC the results were KLF5 inhibitor -30, aSyn UTR inh 2 and IEC-6 cytotox -3.
`Cc1ccc(Nc2nc(C)c(CCC(C)C)c(=O)[nH]2)cc1` gave KLF5 inhibitor -1, BaF3 parental 5, Ba/F3 V617F tox 2, APP transl inh -11, aSyn UTR inh -94 and IEC-6 cytotox -5.
For CCOC(=O)c1ccc(NC(=O)NCc2ccccc2OC)cc1 the results were KLF5 inhibitor -11, BaF3 parental 3, Ba/F3 V617F tox 6, APP transl inh -25, aSyn UTR inh 28 and IEC-6 cytotox 5.
For C=CCSc1nsc(NC(=O)Nc2ccc(F)cc2)n1 the results were KLF5 inhibitor -13, aSyn UTR inh 10, IEC-6 cytotox 32* and IEC-6 tox confirm 48*.
COc1cc(/C=N/Nc2snc(SC)c2C#N)cc(OC)c1OC was read as KLF5 inhibitor -6, BaF3 parental 5, Ba/F3 V617F tox 4, APP transl inh 8, aSyn UTR inh 9, IEC-6 cytotox 26* and IEC-6 tox confirm 49*.
For CCOc1ccc(N(C)S(=O)(=O)c2ccc(-c3cc(C)no3)s2)cc1 the results were KLF5 inhibitor 39, aSyn UTR inh -59, IEC-6 cytotox 57* and IEC-6 tox confirm 38*.
`COc1cc(/C=N/NC(=S)NC2CC3C=CC2C3)cc(OC)c1OC` (stereo not given) gave KLF5 inhibitor -21, BaF3 parental -6, Ba/F3 V617F tox 4, aSyn UTR inh 10, IEC-6 cytotox 28* and IEC-6 tox confirm 2.
Screening O=C(Cc1ccc(-c2ccccc2)cc1)NCc1cccnc1 returned KLF5 inhibitor -1, BaF3 parental 20, Ba/F3 V617F tox 18, APP transl inh -40, aSyn UTR inh -48, IEC-6 cytotox 25* and IEC-6 tox confirm 25*.
`Nc1cc(=O)[nH]c(SCCSc2cc(Cl)ccc2Cl)n1` gave KLF5 inhibitor -12, aSyn UTR inh 50 and IEC-6 cytotox -2.
`O=C(COC(=O)c1cc[n+]([O-])cc1)Nc1ccc([N+](=O)[O-])cc1Cl` gave KLF5 inhibitor -8, BaF3 parental 7, Ba/F3 V617F tox 2, APP transl inh -27, aSyn UTR inh 22 and IEC-6 cytotox -4.
CC(C)Cn1c(N)c(-c2nc(C(C)C)c(C(=O)c3ccccc3F)s2)c(=O)n(C)c1=O was read as KLF5 inhibitor -20, BaF3 parental 3, Ba/F3 V617F tox -5, APP transl inh 9, aSyn UTR inh 26 and IEC-6 cytotox 1.
`COc1ccc(Cn2cnc3c(N)c(C)c(C)cc32)cc1` gave KLF5 inhibitor -15, BaF3 parental 7, Ba/F3 V617F tox -1, APP transl inh 5, aSyn UTR inh 24 and IEC-6 cytotox -4.
Screening COc1ccc(NS(=O)(=O)c2cc(NC(=O)c3ccc(=O)[nH]c3)ccc2N2CCCC2)cc1 returned KLF5 inhibitor 21, aSyn UTR inh -50, IEC-6 cytotox 42* and IEC-6 tox confirm 25*.
`O=[N+]([O-])c1ccc(-n2nnnc2-c2ccccc2)c([N+](=O)[O-])c1` gave KLF5 inhibitor -37, BaF3 parental 30*, Ba/F3 V617F tox 69*, APP transl inh -4, aSyn UTR inh -2, IEC-6 cytotox 32* and IEC-6 tox confirm 5.
COc1ccc(C(=O)c2ccc(N(C)C)cc2)c(OC)c1 was read as KLF5 inhibitor 33, BaF3 parental 52*, Ba/F3 V617F tox 50*, APP transl inh 78*, aSyn UTR inh 37, IEC-6 cytotox 54* and IEC-6 tox confirm 53*.
`O=C1C(Cl)=C(Nc2ccc(O)cc2)C(=O)c2ccccc21` gave KLF5 inhibitor 48, BaF3 parental 59*, Ba/F3 V617F tox 39*, aSyn UTR inh -59, IEC-6 cytotox 102* and IEC-6 tox confirm 56*.
CCNc1oc(/C=C/c2ccc(OCC)cc2)nc1C#N was read as KLF5 inhibitor -17, aSyn UTR inh -188, IEC-6 cytotox 52* and IEC-6 tox confirm 36*.
Cc1cccc(NC(=O)CSc2nc3ccccc3nc2N2CCCCC2)c1 was read as KLF5 inhibitor 36, aSyn UTR inh 53, IEC-6 cytotox 43* and IEC-6 tox confirm 29*.
Screening CCCc1ccc2oc(C(=O)NCc3nnc(C)o3)c(C)c2c1 returned KLF5 inhibitor -110, aSyn UTR inh -128 and IEC-6 cytotox 0.
`CCOc1ccc(-n2c(-c3ccc(Br)cc3)c[n+]3c2CCCCC3)cc1` gave KLF5 inhibitor 21, BaF3 parental 79*, Ba/F3 V617F tox 96*, APP transl inh 1, aSyn UTR inh -7, IEC-6 cytotox 29* and IEC-6 tox confirm 21.
Cc1ccc(NC(=O)c2nc(S(=O)(=O)Cc3ccccc3C)ncc2Cl)cc1C was read as KLF5 inhibitor 6, aSyn UTR inh 39, IEC-6 cytotox 31* and IEC-6 tox confirm 16.

Source: PubChem BioAssay
